In the supplement of paper PMC10849652:
Of roughly 7,900 targets only a part is listed; those with a hit were picked by preference. About 0.6% of all pairs of compound and target were hits. A number with no mark means an inactive call.

Columns and labels:
Assay in all cases: log2 fold change, soluble protein after heating vs DMSO (PISA); higher = thermal stabilisation; K562 cells, 10 uM, 30 min; active = over 0.2 and 3.5 SD of the protein, either way, in both replicates (recomputed)
[1] = compound: COC1=CC=C(C=C1)CN2C=CC3=C2C=C(C=C3)C(=O)NO
Outline: (§1)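 For each measurement, 10 μM compound was applied for 30 min to K562 cells at 2×10^6 cells/mL. Aliquots were heated for 3 min across 48°C-58°C, pooled, and extracted in PBS with 0.5% NP-40 at 4°C; the supernatant after 21,000xg for 90 min was soluble protein. This was quantified by TMTpro 16plex LC-MS/MS with channel sums equalised, and thermal stability was reported relative to control samples from duplicates, on a log2 fold-change scale.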

[2] = compound: CON(C)C(=O)N1N=C(c2cc(F)ccc2F)S[C@@]1(CCCN)c1ccccc1 [filanesib]
Outline: as §1

[3] = compound: CO[C@H]1C[C@@H]2CC[C@@H](C)[C@@](O)(O2)C(=O)C(=O)N2CCCC[C@H]2C(=O)O[C@H]([C@H](C)C[C@@H]2CC[C@H](n3cnnn3)[C@H](OC)C2)CC(=O)[C@H](C)/C=C(\C)[C@@H](O)[C@@H](OC)C(=O)[C@H](C)C[C@H](C)/C=C/C=C/C=C/1C [zotarolimus]
Outline: as §1

[4] = compound: COc1cc(C(=O)O)ccc1NC(=O)[C@@H]1N[C@@H](CC(C)(C)C)[C@](C#N)(c2ccc(Cl)cc2F)[C@H]1c1cccc(Cl)c1F [idasanutlin]
Outline: as §1

[5] = compound: COc1cc(Nc2ncc3c(n2)-c2ccc(Cl)cc2C(c2c(F)cccc2OC)=NC3)ccc1C(=O)O [alisertib]
Outline: as §1

[6] = compound: COc1cc2nc(-c3cc(F)ccc3O)nc(N[C@@H]3CNC[C@H]3C(C)(C)O)c2cc1OC
Outline: as §1

[7] = compound: COc1cc2ncnc(Nc3ccc(F)c(Cl)c3)c2cc1OCCCN1CCOCC1 [gefitinib]
Outline: as §1

[8] = compound: COc1cccc2cc(-c3nc([C@H]4CC[C@H](C(=O)O)CC4)n4ncnc(N)c34)[nH]c12
Outline: as §1

[9] = compound: CS(=O)(=O)CCNCc1ccc(-c2ccc3ncnc(Nc4ccc(OCc5cccc(F)c5)c(Cl)c4)c3c2)o1 [lapatinib]
Outline: as §1

[10] = compound: CS(=O)(=O)N1CCN(Cc2cc3nc(-c4cccc5[nH]ncc45)nc(N4CCOCC4)c3s2)CC1 [pictilisib]
Outline: as §1

UniProt Q86YH6, sequence (Q86YH6 whole entry, looked up): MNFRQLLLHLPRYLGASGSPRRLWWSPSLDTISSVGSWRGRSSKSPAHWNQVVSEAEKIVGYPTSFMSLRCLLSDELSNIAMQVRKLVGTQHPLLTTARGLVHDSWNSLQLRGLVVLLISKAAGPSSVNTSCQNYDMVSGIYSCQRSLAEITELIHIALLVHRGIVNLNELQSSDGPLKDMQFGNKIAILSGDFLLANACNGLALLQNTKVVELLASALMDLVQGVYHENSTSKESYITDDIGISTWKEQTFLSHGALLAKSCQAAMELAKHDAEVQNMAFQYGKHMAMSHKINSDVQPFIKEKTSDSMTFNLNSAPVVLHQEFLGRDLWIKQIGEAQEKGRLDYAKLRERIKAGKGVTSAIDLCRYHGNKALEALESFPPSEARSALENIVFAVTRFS
UniProt O94806, sequence (O94806 whole entry, looked up): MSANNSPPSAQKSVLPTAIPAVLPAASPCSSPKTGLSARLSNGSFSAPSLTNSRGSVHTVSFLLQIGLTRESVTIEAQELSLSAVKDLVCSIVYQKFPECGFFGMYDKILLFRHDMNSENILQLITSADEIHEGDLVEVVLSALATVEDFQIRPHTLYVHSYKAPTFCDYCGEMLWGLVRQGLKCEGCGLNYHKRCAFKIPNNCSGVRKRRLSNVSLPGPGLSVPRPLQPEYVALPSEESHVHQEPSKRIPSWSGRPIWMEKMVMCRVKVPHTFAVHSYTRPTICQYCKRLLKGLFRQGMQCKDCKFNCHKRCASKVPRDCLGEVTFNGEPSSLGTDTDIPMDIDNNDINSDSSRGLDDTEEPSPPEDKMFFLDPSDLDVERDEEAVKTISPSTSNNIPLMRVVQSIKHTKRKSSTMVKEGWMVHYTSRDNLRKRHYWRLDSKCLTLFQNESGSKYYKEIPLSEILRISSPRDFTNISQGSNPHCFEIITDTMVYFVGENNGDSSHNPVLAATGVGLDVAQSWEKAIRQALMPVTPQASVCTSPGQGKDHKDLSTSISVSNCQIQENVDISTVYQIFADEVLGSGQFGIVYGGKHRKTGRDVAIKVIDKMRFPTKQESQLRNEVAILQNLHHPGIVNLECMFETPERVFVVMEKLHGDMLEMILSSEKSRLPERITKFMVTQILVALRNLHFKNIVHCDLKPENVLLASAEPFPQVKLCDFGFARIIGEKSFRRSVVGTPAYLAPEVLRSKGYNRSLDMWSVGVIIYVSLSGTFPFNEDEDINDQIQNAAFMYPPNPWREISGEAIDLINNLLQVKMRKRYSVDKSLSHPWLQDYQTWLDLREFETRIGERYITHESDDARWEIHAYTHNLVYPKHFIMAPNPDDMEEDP
UniProt Q14442, sequence (Q14442 whole entry, looked up): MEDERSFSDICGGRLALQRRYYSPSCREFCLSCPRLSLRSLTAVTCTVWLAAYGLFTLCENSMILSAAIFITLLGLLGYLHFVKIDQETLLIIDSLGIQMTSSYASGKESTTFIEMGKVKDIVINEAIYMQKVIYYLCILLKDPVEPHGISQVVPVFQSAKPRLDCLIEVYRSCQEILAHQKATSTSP
UniProt Q13362, sequence (Q13362 whole entry, looked up): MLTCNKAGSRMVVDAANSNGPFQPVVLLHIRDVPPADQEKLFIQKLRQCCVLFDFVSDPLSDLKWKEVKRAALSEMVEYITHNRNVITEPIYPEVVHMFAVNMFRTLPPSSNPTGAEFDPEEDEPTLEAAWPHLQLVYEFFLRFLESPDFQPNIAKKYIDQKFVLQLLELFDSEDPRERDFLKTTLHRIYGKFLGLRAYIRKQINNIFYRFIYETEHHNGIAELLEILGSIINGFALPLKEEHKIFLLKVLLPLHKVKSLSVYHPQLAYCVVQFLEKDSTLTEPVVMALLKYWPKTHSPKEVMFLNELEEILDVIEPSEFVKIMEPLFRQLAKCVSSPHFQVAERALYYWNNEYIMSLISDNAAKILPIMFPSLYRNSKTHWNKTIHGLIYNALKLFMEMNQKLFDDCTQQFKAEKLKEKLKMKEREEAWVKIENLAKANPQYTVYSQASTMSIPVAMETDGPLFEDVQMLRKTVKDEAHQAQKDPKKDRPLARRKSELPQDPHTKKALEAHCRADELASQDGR
UniProt P14618, sequence (P14618 whole entry, looked up): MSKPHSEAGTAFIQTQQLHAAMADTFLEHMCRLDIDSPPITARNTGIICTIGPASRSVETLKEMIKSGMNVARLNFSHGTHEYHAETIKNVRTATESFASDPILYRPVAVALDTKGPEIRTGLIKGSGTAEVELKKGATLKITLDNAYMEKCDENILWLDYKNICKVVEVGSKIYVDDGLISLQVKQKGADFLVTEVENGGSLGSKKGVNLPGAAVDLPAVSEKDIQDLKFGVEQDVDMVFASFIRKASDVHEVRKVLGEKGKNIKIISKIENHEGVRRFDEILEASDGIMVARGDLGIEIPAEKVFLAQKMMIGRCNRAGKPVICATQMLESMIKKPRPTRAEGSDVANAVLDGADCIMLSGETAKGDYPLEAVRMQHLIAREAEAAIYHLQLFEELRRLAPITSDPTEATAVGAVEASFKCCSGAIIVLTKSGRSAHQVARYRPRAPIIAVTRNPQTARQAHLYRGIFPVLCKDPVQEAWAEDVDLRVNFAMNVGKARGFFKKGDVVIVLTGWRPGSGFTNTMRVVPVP
UniProt Q96RV3, sequence (Q96RV3 whole entry, looked up): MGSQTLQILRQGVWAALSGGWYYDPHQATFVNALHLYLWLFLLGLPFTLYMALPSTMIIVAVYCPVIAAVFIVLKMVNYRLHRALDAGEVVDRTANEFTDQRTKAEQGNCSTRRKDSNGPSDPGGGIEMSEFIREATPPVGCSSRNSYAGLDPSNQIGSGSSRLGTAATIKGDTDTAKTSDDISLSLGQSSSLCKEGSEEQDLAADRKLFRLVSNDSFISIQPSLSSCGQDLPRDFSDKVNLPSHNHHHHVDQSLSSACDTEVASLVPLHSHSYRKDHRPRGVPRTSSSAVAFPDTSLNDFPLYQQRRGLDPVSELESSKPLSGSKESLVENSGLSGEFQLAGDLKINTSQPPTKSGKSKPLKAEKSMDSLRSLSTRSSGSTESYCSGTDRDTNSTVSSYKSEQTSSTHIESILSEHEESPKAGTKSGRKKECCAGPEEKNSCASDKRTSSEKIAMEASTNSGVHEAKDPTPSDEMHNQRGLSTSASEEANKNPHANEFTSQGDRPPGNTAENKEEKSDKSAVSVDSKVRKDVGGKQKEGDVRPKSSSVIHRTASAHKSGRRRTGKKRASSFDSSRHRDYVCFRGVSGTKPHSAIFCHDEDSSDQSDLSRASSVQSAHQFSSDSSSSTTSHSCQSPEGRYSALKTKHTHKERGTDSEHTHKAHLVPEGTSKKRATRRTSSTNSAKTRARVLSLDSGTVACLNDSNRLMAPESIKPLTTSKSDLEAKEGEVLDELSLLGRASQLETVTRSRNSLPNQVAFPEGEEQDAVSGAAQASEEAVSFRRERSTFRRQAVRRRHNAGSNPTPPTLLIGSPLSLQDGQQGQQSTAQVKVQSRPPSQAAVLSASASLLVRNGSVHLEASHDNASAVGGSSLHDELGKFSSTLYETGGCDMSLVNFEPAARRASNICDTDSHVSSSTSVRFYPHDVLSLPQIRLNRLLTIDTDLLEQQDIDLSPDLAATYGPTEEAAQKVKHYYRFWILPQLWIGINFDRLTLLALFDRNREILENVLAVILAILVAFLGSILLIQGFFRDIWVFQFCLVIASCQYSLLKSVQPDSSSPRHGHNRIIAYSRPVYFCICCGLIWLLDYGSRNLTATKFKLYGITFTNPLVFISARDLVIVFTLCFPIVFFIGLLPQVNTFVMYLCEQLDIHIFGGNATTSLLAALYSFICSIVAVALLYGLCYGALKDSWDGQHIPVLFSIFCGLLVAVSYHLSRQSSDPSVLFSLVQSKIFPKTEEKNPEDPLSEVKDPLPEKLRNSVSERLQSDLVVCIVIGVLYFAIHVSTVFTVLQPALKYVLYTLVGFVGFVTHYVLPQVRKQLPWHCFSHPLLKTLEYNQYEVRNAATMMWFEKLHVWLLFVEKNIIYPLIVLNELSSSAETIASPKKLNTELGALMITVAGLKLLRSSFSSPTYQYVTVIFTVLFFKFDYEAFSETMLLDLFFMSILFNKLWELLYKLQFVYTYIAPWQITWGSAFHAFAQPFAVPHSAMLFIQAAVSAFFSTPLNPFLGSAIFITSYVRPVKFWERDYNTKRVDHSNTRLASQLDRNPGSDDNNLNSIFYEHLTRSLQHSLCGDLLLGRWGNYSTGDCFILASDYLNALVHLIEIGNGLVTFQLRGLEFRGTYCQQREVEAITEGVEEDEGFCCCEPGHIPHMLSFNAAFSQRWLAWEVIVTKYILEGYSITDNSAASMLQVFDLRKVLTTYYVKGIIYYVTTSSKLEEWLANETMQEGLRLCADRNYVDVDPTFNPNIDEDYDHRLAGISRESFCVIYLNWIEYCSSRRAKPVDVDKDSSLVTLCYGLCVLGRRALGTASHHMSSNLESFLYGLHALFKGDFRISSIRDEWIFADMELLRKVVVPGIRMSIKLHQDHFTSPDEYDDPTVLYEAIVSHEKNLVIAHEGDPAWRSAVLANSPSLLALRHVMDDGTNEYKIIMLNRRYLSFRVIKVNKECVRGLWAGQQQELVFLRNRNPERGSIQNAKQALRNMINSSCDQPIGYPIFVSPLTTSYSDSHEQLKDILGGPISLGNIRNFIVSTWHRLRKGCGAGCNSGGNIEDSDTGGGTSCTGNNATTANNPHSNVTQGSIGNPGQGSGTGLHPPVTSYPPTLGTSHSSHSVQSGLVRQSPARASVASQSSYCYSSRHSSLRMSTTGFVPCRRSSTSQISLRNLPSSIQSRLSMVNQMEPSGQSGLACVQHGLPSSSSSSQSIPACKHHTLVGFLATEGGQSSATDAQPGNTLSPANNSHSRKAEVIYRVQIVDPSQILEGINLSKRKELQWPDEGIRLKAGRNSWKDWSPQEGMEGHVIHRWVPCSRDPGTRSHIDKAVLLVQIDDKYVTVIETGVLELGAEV
UniProt Q68D20, sequence (Q68D20 whole entry, looked up): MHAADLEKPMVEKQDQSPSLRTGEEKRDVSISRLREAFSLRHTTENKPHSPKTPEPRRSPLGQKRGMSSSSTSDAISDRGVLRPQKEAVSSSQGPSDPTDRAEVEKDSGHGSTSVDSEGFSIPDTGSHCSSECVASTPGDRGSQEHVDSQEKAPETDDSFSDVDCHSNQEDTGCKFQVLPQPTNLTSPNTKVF

Target | log2 fold change [1] | log2 fold change [2] | log2 fold change [3] | log2 fold change [4] | log2 fold change [5] | log2 fold change [6] | log2 fold change [7] | log2 fold change [8] | log2 fold change [9] | log2 fold change [10]
PTPN12 (UniProt Q05209) | -0.024 | 0.04 | 0.041 | -0.021 | -0.06 | 0.053 | 0.025 | -0.132 | 0.039 | 0.012
PI4K2B (UniProt Q8TCG2) | -0.035 | -0.059 | -0.014 | -0.034 | -0.059 | – | 0.4 | -0.054 | – | 0.051
PUF60 (UniProt Q9UHX1) | 0.007 | 0.087 | 0.026 | 0.022 | -0.05 | -0.028 | 0.014 | 0.008 | 0.063 | 0
PPIL4 (UniProt Q8WUA2) | -0.001 | 0.116 | 0.032 | 0.101 | -0.003 | 0.015 | 0.002 | -0.005 | 0.02 | 0.018
PRKD3 (UniProt O94806) | -0.062 | -0.002 | 0.084 | 0.171 | -0.039 | – | – | 0.149 | – | 0.255
PRMT8 (UniProt Q9NR22) | -0.143 | -0.162 | -0.014 | -0.109 | -0.028 | -0.019 | 0.002 | 0.042 | 0.145 | 0.025
PYGL (UniProt P06737) | -0.028 | 0.043 | -0.007 | -0.015 | -0.03 | 0.095 | -0.013 | 0.051 | -0.075 | -0.122
PDE6D (UniProt O43924) | -0.036 | 0.101 | -0.179 | -0.092 | -0.031 | – | 0.076 | 0.002 | – | 0.078
PEX13 (UniProt Q92968) | 0.028 | -0.072 | -0.129 | -0.019 | -0.037 | -0.318 (active) | -0.045 | 0.115 | -0.013 | 0.009
PLCL1 (UniProt Q15111) | 0.048 | -0.036 | 0.09 | 0.062 | -0.107 | – | 0.118 | 0.229 | – | -0.073
PDSS2 (UniProt Q86YH6) | 0.23 | 0.025 | 0.184 | 0.157 | – | -0.286 | 0.15 | – | 0.162 | -0.038
PKM isoform 2 (UniProt P14618) | 0.141 | 0.04 | – | -0.049 | -0.139 | 0.141 | -0.056 | 0.059 | -0.115 | 0.109
PHRF1 (UniProt Q9P1Y6) | – | – | – | – | -0.001 | 0.049 | – | -0.121 | 0.194 | –
PMS2CL (UniProt Q68D20) | – | – | – | – | -0.254 | – | 0.033 | -0.099 | – | –
PIGH (UniProt Q14442) | -0.029 | – | 0.031 | -0.127 | 0.003 | -0.019 | – | 0.038 | -0.009 | 0.04
PSMA3 (UniProt G3V4X5) | -0.122 | – | – | – | – | 0.255 | – | – | -0.18 | –

Target | log2 fold change [1] | log2 fold change [2] | log2 fold change [3] | log2 fold change [4] | log2 fold change [5] | log2 fold change [6] | log2 fold change [7] | log2 fold change [8] | log2 fold change [9] | log2 fold change [10]
PRKX (UniProt P51817) | – | – | – | – | 0.014 | – | – | 0.098 | – | –
PUM1 (UniProt Q14671) | -0.029 | – | -0.076 | 0.037 | – | – | – | – | – | 0.032
PCBP2 (UniProt F8VZX2) | 0.03 | – | 0.158 | – | -0.04 | – | -0.111 | -0.018 | – | –
PSMB9 (UniProt P28065) | 0.25 | 0.189 | -0.08 | -0.028 | – | 0.246 | – | – | -0.064 | -0.006
PIAS4 (UniProt Q8N2W9) | 0.049 | – | – | – | -0.566 | 0.069 | – | -0.167 | -0.017 | -0.257
PAN2 (UniProt Q504Q3) | – | – | – | – | – | – | 0.013 | – | – | –
PRKD2 (UniProt M0R346) | – | 0.038 | – | – | – | – | – | – | – | 0.06
PDE4A (UniProt P27815) | -0.442 | – | 0.07 | 0.098 | – | 0.112 | – | – | -0.016 | –
PPP1R12B isoform 6 (UniProt O60237) | – | – | – | – | – | – | 0.077 | – | – | –
PPP1R12C (UniProt Q9BZL4) | – | 0.066 | – | – | 0.071 | -0.237 | 0.074 | -0.009 | 0.084 | -0.228
PCID2 (UniProt Q5JVF3) | -0.136 | -0.025 | -0.07 | – | 0.087 | 0.009 | 0.039 | -0.023 | 0.175 | 0.013
PPP2R5C isoform 2 (UniProt Q13362) | 0.159 | – | – | – | 0.005 | – | – | -0.009 | – | –
PHC3 isoform 7 (UniProt Q8NDX5) | 0.287 | -0.029 | 0.001 | – | -0.121 | -0.03 | -0.153 | 0.203 | 0.05 | –
PUF60 isoform 2 (UniProt Q9UHX1) | – | – | 0.18 | -0.042 | -0.203 | -0.071 | – | 0.027 | 0.407 | –
PTEN isoform 2 (UniProt P60484) | 0.081 | – | – | – | – | -0.251 | – | – | 0.094 | -0.028
PCNX1 (UniProt Q96RV3) | – | – | – | – | -0.059 | 0.34 | -0.028 | 0.035 | -0.475 | –
